In PubChem BioAssay AID1508625 (Wald Lab, School of Medicine, Case Western Reserve …, 2021) one finds corrected activity, negative = more killing and z-score data, which are given here for 49 compounds.

This assay is described as follows: enhancers of NK cell killing of ovarian tumor cells, primary screen, imaging, OVCAR3, primary NK cells, calcein-AM imaging (AID 1508625).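 Note: compound given to NK cells 16 h before adding targets at 1.5 to 1 ratio.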 Conditions: OVCAR3 lysis by primary NK cells, at 5 µM; z-score: measured here: robust Z-score, single-point normalisation.

Regarding `COc1ccc(Cc2nc3c4c5c(sc4ncn3n2)C(C)(C)NC(C)(C)C5)cc1OC`, the corrected activity, negative = more killing is -2.36% and the z-score was -1.03.

Take `Cc1ccc(OCCCN2CCNCC2)c([N+](=O)[O-])c1`: the corrected activity, negative = more killing is -1.55% and the z-score was -0.864.

Consider `CCOc1ccc(-n2c(SCC(=O)c3ccccc3)nc3c([nH]c4ccccc43)c2=O)cc1`, for which the corrected activity, negative = more killing is -9% and the z-score is -2.24.

As for `O=C(c1ccccc1Br)N1N=C(c2ccccc2)CC1(O)C(F)(F)F` (stereo not drawn), the corrected activity, negative = more killing is -3.24% and the z-score is -1.24.

For `COc1c(Cl)cc(Cl)cc1C(=O)n1nc(C)cc1C`, the corrected activity, negative = more killing is -2.7% and the z-score is -1.06.

In the case of `O=C(O)C1CSC(c2cccs2)=N1` (stereo not drawn), the corrected activity, negative = more killing is -4.41% and the z-score was -1.19.

Turning to `CCOc1ccc(NC(=O)C2c3ccccc3Oc3ccccc32)c([N+](=O)[O-])c1`, the corrected activity, negative = more killing is -0.899% and the z-score is -0.37.

Consider `COc1ccc(-n2c(=S)[nH]c3cc(C(=O)Nc4cc(C(N)=O)ccc4OC)ccc3c2=O)c(OC)c1`, for which the corrected activity, negative = more killing is -3.49% and the z-score is -1.11.

For `C#CCOc1ccc2c(c1)c(C(C)=O)c(C)n2-c1ccc(OCC)cc1`, the corrected activity, negative = more killing was -1.52% and the z-score was -0.66.

Take `Cc1[nH]c2ccc(-c3n[nH]c(=S)n3C)cc2c1C`: the corrected activity, negative = more killing is -0.764% and the z-score was -0.278.

On to `CC(C)(C)c1ccc(-c2nc3cc(NC(=O)Cc4ccccc4)ccc3o2)cc1`, for which the corrected activity, negative = more killing is -3% and the z-score was -1.06.

With `CC1CCC(NC2CCCc3c2[nH]c2ccc([N+](=O)[O-])cc32)C1` (stereo not drawn), the corrected activity, negative = more killing was 3.64% and the z-score was 1.59.

In the case of `CC1(C)COC(c2ccccc2)=N1`, the corrected activity, negative = more killing is -5.76% and the z-score was -1.78.

For `CCOc1ccc(S(=O)(=O)Nc2ccc(OC(F)(F)F)cc2)c2cccnc12`, the corrected activity, negative = more killing is -1.89% and the z-score is -0.602.

With `Cc1ccc(-c2cc(C(=O)NN=Cc3cccnc3)[nH]n2)cc1`, the corrected activity, negative = more killing is -3.53% and the z-score is -1.54.

In the case of `Cc1cc2c(cc1C)NC(c1coc3ccc(Cl)cc3c1=O)C1=C(CC(C)(C)CC1=O)N2` (stereo not drawn), the corrected activity, negative = more killing was -2.17% and the z-score is -0.968.

As to `COc1ccc(CNC(=O)Cn2c(=S)[nH]c3ccccc3c2=O)cc1`, the corrected activity, negative = more killing was -4.59% and the z-score is -1.22.

Turning to `Cc1ccc(NCc2cccnc2)cc1`, the corrected activity, negative = more killing is -1.25% and the z-score is -0.529.

With `COc1ccc(C)cc1NC(=O)c1cc(S(=O)(=O)NC2CCCCC2C)ccc1F` (stereo not drawn), the corrected activity, negative = more killing was -0.89% and the z-score is -0.24.

Take `COc1ccc(NC(=O)NCCc2ccncc2)cc1`: the corrected activity, negative = more killing was 0.111% and the z-score is 0.0619.

Consider `COc1ccccc1N1CCN(C(=O)c2cnn3c(C(F)(F)F)cc(-c4ccc(C)cc4)nc23)CC1`, for which the corrected activity, negative = more killing was -4.5% and the z-score is -1.43.

As to `Cc1c(C(=O)NC(C)C)oc2ccc(S(=O)(=O)N3CCOCC3)cc12`, the corrected activity, negative = more killing is -3.41% and the z-score was -0.849.

Turning to `CC(=O)c1cccc(NC(=O)C2CCN(C(=O)c3ccc(F)cc3)CC2)c1`, the corrected activity, negative = more killing is -3.29% and the z-score was -1.22.

Consider `COc1cc(C=NS(=O)(=O)c2cccs2)cc(Br)c1O`, for which the corrected activity, negative = more killing is -1.94% and the z-score was -0.74.

Turning to `CC(C)NCCOCCOc1cccc(Br)c1`, the corrected activity, negative = more killing was -3.24% and the z-score was -1.21.

Consider `COC(=O)c1ccc(COC(=O)c2cc3ccccc3oc2=O)cc1`, for which the corrected activity, negative = more killing was -2.06% and the z-score is -1.15.

As for `O=C(Nc1ccc2nn(-c3cccc(Cl)c3)nc2c1)c1cccc2ccccc12`, the corrected activity, negative = more killing is -3.42% and the z-score was -1.21.

With `O=C1OC(c2ccccc2Cl)=NC1=Cc1cccs1`, the corrected activity, negative = more killing is -0.515% and the z-score was -0.219.

As for `COc1ccccc1N1CCN(C(=O)NC2CCCCC2)CC1`, the corrected activity, negative = more killing was -0.143% and the z-score was -0.0428.

Regarding `COc1ccc2ccccc2c1C=Nc1cc(C)ccc1C`, the corrected activity, negative = more killing is -0.753% and the z-score was -0.32.

In the case of `Cc1ccc(S(=O)(=O)n2cnc3ccccc32)cc1C`, the corrected activity, negative = more killing is -9% and the z-score was -2.79.

For the compound `O=CN1CCN(c2nc3ccccc3nc2C(F)(F)F)CC1`, the corrected activity, negative = more killing was -2.49% and the z-score is -1.02.

`CCOC(=O)c1ccc(N=c2oc3ccccc3cc2C(=O)Nc2ccccc2)cc1`: the corrected activity, negative = more killing was 2.85% and the z-score is 1.01.

Take `COc1ccc(C(N)=NOC(=O)CSc2ccccc2)cc1`: the corrected activity, negative = more killing was -1.04% and the z-score was -0.576.

With `O=C1c2ccccc2C(=O)c2c1cc(F)cc2N1CCCCC1`, the corrected activity, negative = more killing is -1.34% and the z-score is -0.401.

Turning to `COc1ccc(S(=O)(=O)N2CCN(C(=O)COc3ccc4ccccc4c3)CC2)cc1`, the corrected activity, negative = more killing is -2.15% and the z-score was -0.961.

Regarding `COc1cccc(-n2c(SCC(=O)Nc3ccccc3F)nc3c([nH]c4ccccc43)c2=O)c1`, the corrected activity, negative = more killing is -10.8% and the z-score was -2.69.

Consider `CCCOc1cccc(C(=O)Nc2ccc3nn(-c4ccc(OC)cc4)nc3c2)c1`, for which the corrected activity, negative = more killing was -3.41% and the z-score is -1.21.

For the compound `CCOc1cc(C=c2sc3nc4ccccc4n3c2=O)ccc1O`, the corrected activity, negative = more killing is -2.97% and the z-score is -1.26.

For the compound `CC(C)(C)NC(=O)CSc1nc2ccc(Cl)cc2o1`, the corrected activity, negative = more killing is -2.67% and the z-score is -0.828.

Take `O=C(c1ccc([N+](=O)[O-])cc1)N1N=C(C2CC2)CC1(O)C(F)F` (stereo not drawn): the corrected activity, negative = more killing is -2.43% and the z-score is -1.

As to `COc1ccccc1C(=O)CC1(O)C(=O)Nc2ccccc21` (stereo not drawn), the corrected activity, negative = more killing is -4.9% and the z-score was -1.82.

With `O=c1cc(-c2ccc([N+](=O)[O-])cc2)nc2c(-c3ccc(Cl)cc3)c(Cc3ccccc3)[nH]n12`, the corrected activity, negative = more killing was -1.76% and the z-score was -0.911.

As for `CCC(C)NC(=O)c1ccc2c(=O)n(Cc3ccccc3OC)c(=S)[nH]c2c1` (stereo not drawn), the corrected activity, negative = more killing was -7.22% and the z-score was -1.91.

Regarding `CCOc1ccc(Br)cc1S(=O)(=O)N1CCN(c2ccc(C)cc2C)CC1`, the corrected activity, negative = more killing is -1.21% and the z-score was -0.676.

For the compound `O=C(COc1ccc(Cl)cc1)N1CCN(C(=O)c2ccccc2F)CC1`, the corrected activity, negative = more killing was -1.94% and the z-score is -0.865.

For the compound `O=C(NCC1CCCO1)Nc1cccc(Cl)c1` (stereo not drawn), the corrected activity, negative = more killing was 1.53% and the z-score was 0.544.

Regarding `CCC(=O)Nc1ccc(Cl)c(NC(=O)COc2ccc(Br)cc2)c1`, the corrected activity, negative = more killing was -0.00546% and the z-score is -0.00304.

As to `COCCNC(=O)c1ccc2snnc2c1`, the corrected activity, negative = more killing was -3.88% and the z-score was -1.16.
